Screening results: PubChem, National Center for Advancing Translational Sciences (NCATS)
Sampled rows, rich in hits. Any-hit rate of the full collection: about 10%.
SARS PLpro yeast: SARS-CoV PLP inhibition in yeast; 330,000 compounds, 0.19% hits; AID 485353; Potency, µM (titrated, usually from 32.9 µM), for inactives: at the top dose activity, positive = growth rescue, actives largely listed as activators; S. cerevisiae expressing SARS-CoV PLpro, growth rescue; further: 0% is about no effect; nearly all actives have a fitted effect of over 55% in size
Pf growth 48h: P. falciparum growth inhibition at 48 hours (one generation); 310,000 compounds, 5.9% hits; P. falciparum luciferase growth in erythrocytes, 48 h; Potency, µM (highest dose often 28.7 µM), inactives show top-dose activity change, negative = inhibition, actives largely listed as inhibitors; active means well fitted inhibition curve with a large enough effect; inconclusive means small, poorly fitted or top-dose-only effect, or another doubt; inactive means no such curve, though single readings can be large or run the other way; further: on the % scale 0 is the no-effect control and ±100 the full control effect
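Firefly luciferase activity from engineered P. falciparum reports growth; inhibitors lower the luminescent signal. Cultures contained 2% hematocrit erythrocytes at 0.1% final parasitemia.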
NS1 inh: blocks influenza NS1 protein function; Potency, µM (doses to about 46.1 µM), for the others: at the top dose activity, positive = more growth; 270,000 compounds, 0.4% hits; further: actives are rising curves; nearly all actives have a fitted effect of over 50% in size
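Recovery from NS1-induced slow growth read by OD600 in budding yeast switched to galactose assay medium (pH 6.0, -URA) at 1:100 dilution. Compound 23 nl per well; the matching strain lacking NS1 serves as control.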
Pf growth 96h: inhibits malaria parasite growth, 96 h; P. falciparum luciferase reporter growth, 96 h; Potency, µM (doses to about 28.7 µM), for inactives: top-dose activity change, negative = inhibition, most hits filed as inhibitors; 320,000 compounds, 6.9% hits; active means well fitted inhibition curve with a large enough effect; inconclusive means small, poorly fitted or top-dose-only effect, or another doubt; inactive means no such curve, though single readings can be large or run the other way; further: on the % scale 0 is the no-effect control and ±100 the full control effect
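P. falciparum expressing integrated firefly luciferase grown in erythrocytes (2% hematocrit, 0.05% parasitemia final) with compounds for 96 hours at 37 C, 5% CO2. Growth inhibition read as loss of luminescence after adding luciferase detection reagent.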
Starred values were filed as active, the others as inactive; ? = inconclusive; . = not tested or not shown. Unless noted, the call rests on the fitted dose curve. Potency means the concentration at half of the fitted maximal effect.

SMILES | SARS PLpro yeast | Pf growth 48h | NS1 inh | Pf growth 96h
Cc1cc(C(=O)CSc2n[nH]c(N)n2)c(C)n1-c1ccc(F)cc1 | 25.3% | 53.6% | 15.4% | ?
O=C(NC(NC(=S)Nc1ccccc1C(=O)O)C(Cl)(Cl)Cl)c1ccco1 (stereo not drawn) | 6.1% | -2.5% | 1.8% | -30.1%
Cc1ccc(C)c(S(=O)(=O)N2CCN(C(=O)C3CCN(c4ncnc5sc(C)c(C)c45)CC3)CC2)c1 | 0.4% | 5.22µM* | . | ?
NCC(c1ccccc1Cl)c1c[nH]c2ccccc12 (stereo not drawn) | 4.0% | 9.28µM* | 24.2% | ?
Cc1ccc2c(c1)-n1c(nc3cc(Cl)ccc3c1=O)C(Cc1ccccc1)NC2=O (stereo not drawn) | 4.3% | . | . | .
COC(=O)C(Cc1ccccc1)NC(=O)CCNC(=O)c1ccc(Br)cc1 (stereo not drawn) | 0.6% | 27.0% | 8.7% | 33.0%
COCCN(C(=O)c1ccc(N2CCCC2=O)cc1)c1c(N)n(Cc2ccccc2)c(=O)[nH]c1=O | -5.8% | 10.2% | . | 53.3%
CC(NC(=O)Nc1ccccc1)C(c1cccs1)N1CCN(C)CC1 (stereo not drawn) | 2.5% | -2.6% | -0.5% | -2.8%
CCOc1ccc(-c2[nH]nc3c2C(c2ccc4c(c2)OCO4)C(C#N)=C(N)O3)cc1OC (stereo not drawn) | 4.3% | -16.4% | -16.3% | 13.1µM*
O=C(COC(=O)c1ccc(O)cc1)Nc1ccc2c(c1)OCO2 | 0.3% | . | . | .
O=C(NC(=S)NC1CCS(=O)(=O)C1)c1ccccc1Br (stereo not drawn) | 1.5% | -4.5% | 13.3% | 5.86µM*
Cc1ccc(CN2C(=O)C(C)Oc3ccccc32)cc1 (stereo not drawn) | -3.0% | 20.1% | -3.6% | -24.6%
CCNC(=S)N(CCc1ccccc1C)Cc1cc2cc(OC)c(OC)cc2[nH]c1=O | -2.9% | ? | 15.5% | ?
C[C@H]1[C@H](NC(=O)C(=NOC(C)(C)C(=O)O)c2csc(N)n2)C(=O)N1S(=O)(=O)O | . | -0.5% | . | -4.2%
Cc1c(N=C2NN=C(c3c[nH]c4ccccc34)CS2)c(=O)n(-c2ccccc2)n1C | 0.1% | 4.15µM* | 8.2% | ?
CCCC(c1nnnn1CS(=O)(=O)c1ccc(C)cc1)N1CCN(c2ccc(F)cc2)CC1 (stereo not drawn) | -1.9% | 16.5µM* | -84.6% | ?
COc1cccc(CC2CC(=O)N(c3ccc4c(C)cc(=O)oc4c3)C2=O)c1 (stereo not drawn) | 0.5% | -0.4% | -2.1% | 4.5%
O=C(NCc1ccc2c(c1)OCO2)c1ccc2c(c1)N(Cc1c(F)cccc1Cl)C(=O)CS2 | 10.6% | 11.7µM* | ? | -77.0%
N#CC1=C2N=C(N)c3ccccc3N2C2=C(C(=O)CCC2)C1c1ccccc1F (stereo not drawn) | 5.2% | -33.9% | -7.2% | ?
CCOc1cc(NC(C)=O)ccc1C(=O)OC | . | -1.2% | . | -18.4%
CC(=O)c1ccc(N(CC(=O)NC2CCCC2)C(=O)CCC(=O)Nc2cc(C)on2)cc1 | -0.7% | 11.7% | -0.6% | 11.6%
COCCN=C1NN=C(c2cc(C)n(CC3CCCO3)c2C)CS1 (stereo not drawn) | 0.3% | ? | 12.1% | 9.28µM*
CCCCn1c(N)c(N(CCOC)C(=O)c2ccc(N3CCCC3)c([N+](=O)[O-])c2)c(=O)[nH]c1=O | -3.2% | ? | . | -7.6%
O=C(Cn1nnc(-c2ccc(S(=O)(=O)N3CCCC3)cc2)n1)Nc1ccccc1-n1cccc1 | -0.8% | 9.28µM* | -31.9% | ?
Cc1ccc(NC(=O)c2nnn(-c3ccc4c(c3)OCCO4)c2N)cc1 | 1.7% | 146.9% | -6.6% | -28.5%
SMILES | SARS PLpro yeast | Pf growth 48h | NS1 inh | Pf growth 96h
CSc1ccccc1C(=O)N1CCN(S(=O)(=O)c2sc(C(=O)O)c(C)c2C(=O)O)CC1 | 1.3% | 66.7% | . | 13.4%
COCCn1c(-c2cccs2)nc2c(c(=O)c3ccccc3n2C)c1=O | -5.3% | ? | 0.5% | ?
O=C(COC(=O)c1cccnc1Cl)Nc1cc(S(=O)(=O)N2CCCCCC2)ccc1Cl | -1.4% | ? | . | -9.2%
CCC1Nc2ncnc(N3CCN(c4ccccc4)CC3)c2N(Cc2ccc(Br)cc2)C1=O (stereo not drawn) | -0.3% | 11.7µM* | . | ?
COc1ccc(C2CC(=O)Oc3c(C(CCN4CCCCC4)c4ccc(N(C)C)cc4)c(OC)cc(OC)c32)cc1 (stereo not drawn) | 0.3% | ? | -30.7% | 9.28µM*
NC(=O)c1ccsc1NC(=O)COC(=O)c1cc(Cl)ccc1O | -3.5% | 4.1% | . | 31.3%
O=c1c2ccccc2sn1-c1ccccc1 | -22.6% | ? | -106.6% | .
COc1ccc(-c2[nH]nc3c2C(c2ccc(OC(=O)N4CCOCC4)cc2)C(C#N)=C(N)O3)cc1 (stereo not drawn) | -6.5% | 0.6% | -162.5% | 13.1µM*
O=C(NCCCc1ccccn1)C1CCC(=O)N(Cc2cccc(F)c2)C1 (stereo not drawn) | 0.1% | 2.6% | 2.8% | 3.2%
CCOC(=O)N1CCN(C(=O)C2CCN(S(=O)(=O)c3cc(Cl)ccc3Cl)CC2)CC1 | -5.8% | 7.38µM* | -47.0% | 28.7%
Cc1nc(-c2ccc(F)cc2)c(CC(=O)NCC(=O)Nc2ccc(F)c(F)c2)s1 | -4.7% | ? | . | ?
CCOC(=O)c1c(C)c(C(=O)NC2CCCCCC2)c(C)n1C | 1.9% | -8.1% | -5.0% | .
CC(=O)CCc1ccccc1 | 2.9% | ? | . | 23.1%
CCCCCCCCCCCCCCCCCCOC[C@H](COP(=O)([O-])OCC[N+](C)(C)C)OC | . | 1.1% | 2.1% | -17.5%
Nc1c(C(=O)Nc2ccc(F)cc2)nnn1-c1cccc(C(F)(F)F)c1 | 1.2% | 13.6% | . | 9.28µM*
OC(CNCC1CCCO1)Cn1c2ccc(Cl)cc2c2cc(Cl)ccc21 (stereo not drawn) | -11.6% | 0.37µM* | -125.5% | 28.6%
Cc1ccc(S(=O)(=O)NCc2ccc(C(=O)N3CCc4ccccc4C3)cc2)cc1 | 0.7% | ? | -25.1% | 6.57µM*
CC(=O)Nc1ccc(C(F)(F)F)cc1Cl | -1.9% | 44.7% | 1.4% | 35.6%
CCOC(=O)N1CCN(Cc2cc(Cl)c3cccnc3c2O)CC1 | -5.9% | 2.62µM* | -50.1% | 22.8%
Cc1ccc(/C=N/NC(=O)c2ccncc2)o1 | 24.1% | 23.7% | 9.5% | 83.9%
CCN(Cc1ccccc1)C(=O)c1cc2c(OC)c(OC)c(OC)cc2[nH]1 | 4.4% | . | -1.6% | 8.28µM*
Cc1ccc(Cn2cnc3sc4c(c3c2=O)CCC4)c(C)c1 | -0.2% | ? | 0.5% | 1.85µM*
Cc1nc(Sc2nnnn2-c2ccccc2)c(C#N)c(C)c1C | -3.5% | . | -3.6% | ?
CN(Cc1cn(-c2ccccc2)nc1-c1ccc2c(c1)OCO2)Cc1nccn1C | -2.3% | 11.7µM* | 5.3% | 10.2%
CCC1Nc2ncnc(N3CCOCC3)c2N(Cc2ccc(OC)cc2)C1=O (stereo not drawn) | -2.8% | . | . | .
SMILES | SARS PLpro yeast | Pf growth 48h | NS1 inh | Pf growth 96h
CCOC(=O)c1c(-c2ccc(C)cc2)csc1NC(=O)c1ccc(N2C(=O)CCC2=O)cc1 | -3.4% | 12.7% | -5.0% | 40.7%
C=CCN1C(=O)C(CC(=O)Nc2ccccc2)N(Cc2ccccn2)C1=S (stereo not drawn) | -2.8% | ? | . | 17.1%
Cc1cc(C)c(NC(=O)CNC(=O)Cc2sc(C)nc2-c2ccc(F)cc2)c(C)c1 | 2.7% | 13.1µM* | . | ?
CN1C(=O)COc2c(C(=O)NC3CN4CCC3CC4)cc(Cl)cc21 (stereo not drawn) | 0.0% | 4.8% | . | 4.78µM*
CCC(=O)N1CCN(c2ccccc2NC(=O)c2ccc(OC)c(Cl)c2)CC1 | -0.6% | . | 4.4% | 7.38µM*
O=C(Oc1c(CN2CCOCC2)cc(Cl)c2cccnc12)c1ccccc1Br | -0.5% | 1.85µM* | -5.7% | 10.4µM*
COC(=O)c1c(-c2cc(OC)c(OC)c(OC)c2)c2ccc(OCc3ccccn3)cc2c(=O)n1-c1ccc(N)cc1 | . | . | 25.0% | .
COc1cc(-c2ccc(-[n+]3nc(-c4ccccc4)nn3-c3ccc([N+](=O)[O-])cc3)c(OC)c2)ccc1-[n+]1nc(-c2ccccc2)nn1-c1ccc([N+](=O)[O-])cc1 | . | 5.36µM* | . | 6.75µM*
